The structures appear in SMILES notation. The whole screen tested about 290,000 compounds, of which about 1,800 (0.62%) were called active. This is one part of a sample in which actives are shown more often than they occur. Values without a mark were called inactive. No stated cut-off is given here; in the data, active means inhibition above about 50%; inactive means the rest.

The assay is described as follows: NOD2 signaling inhibitors, cell-based, luminescence, uHTS, HEK293 (AID 1566). The note with it: HEK293 NOD2/NF-kB luciferase reporter, at 4 µM, hits give high values.
Take `C=CCNS(=O)(=O)CC12CCC(CC1=O)C2(C)C` (configuration not stated): the inhibition is 5.2%.
In the case of `O=S(=O)(c1ccc(NCc2ccc(F)cc2)nc1)N1CCCC1`, the inhibition was 12.4%.
Turning to `Cc1c(CCC(=O)O)c(=O)oc2c(C)c3occ(-c4ccc(Br)cc4)c3cc12`, the inhibition is 41%.
In the case of `O=C(COc1ccccc1)Nc1ccccc1NS(=O)(=O)c1cccs1`, the inhibition is 11.6%.
In the case of `c1ccc(-n2ncc3c(N4CCCCC4)ncnc32)cc1` it was -32.5%.
Turning to `CCS(=O)(=O)N1CCN=C1SCc1cccc(F)c1`, the inhibition is 8.5%.
On to `O=C(O)CC1NC(=O)N(c2ccc(Cl)cc2)C1=O` (configuration not stated), for which the inhibition was 5.4%.
Consider `O=C(CCS(=O)(=O)c1ccccc1)NC12CC3CC(CC(C3)C1)C2`, for which the inhibition was -42.4%.
Turning to `COc1ccc(Cl)cc1NC(=O)COc1ccc(S(=O)(=O)N2CCOCC2)cc1C`, the inhibition is 11.3%.
Consider `O=C(NCCn1ccc2ccccc21)c1ccc(S(=O)(=O)N2CCCCC2)cc1`, for which the inhibition is -4.3%.
For the compound `Cc1ccc(C(=O)NS(=O)(=O)c2ccc(C)cc2)cc1`, the inhibition is -1.5%.
For the compound `CSc1ccc(C(=O)C2CCCN(C(=O)CCc3cnn(C)c3)C2)cc1` (configuration not stated), the inhibition was 11%.
On to `O=C(COC(=O)c1ccccc1O)Nc1cccc(S(=O)(=O)NC2=NCCCCC2)c1`, for which the inhibition is 14.9%.
Take `CCOc1ccccc1C(=O)OCC(=O)NCCNC(=O)COC(=O)c1ccccc1OCC`: the inhibition is -4.3%.
On to `COc1ccccc1N1CCN(C(=O)CCNS(=O)(=O)c2cc(Br)cnc2N)CC1`, for which the inhibition is 21%.
For `O=C(c1ccc(Sc2cccc(Cl)c2)c([N+](=O)[O-])c1)N1CCN(c2ccccn2)CC1` the value was 9.4%; for `CC1(C)C2CCC1(CS(=O)(=O)NC1CCCC1)C(=O)C2` (configuration not stated), 17.9%.
On to `COc1ccc(CCNc2oc(COc3ccccc3)nc2C#N)cc1`, for which the inhibition was -27.2%.
Turning to `O=C(NCc1ccon1)C1CCC(=O)N(CCc2ccc(Cl)cc2)C1` (configuration not stated), the inhibition is 6.3%.
For the compound `COCc1cc(=O)[nH]c(Nc2nc3ccccc3o2)n1`, the inhibition is -130%.
With `S=C(NCc1ccccc1)Nc1cccc2cnccc12`, the inhibition was 52.6% (active).
On to `O=S(=O)(c1ccc(Cl)cc1)N1CCN(S(=O)(=O)N2CCCCCC2)CC1`, for which the inhibition was -1.1%.
For `CCOC(=O)c1c(N)sc(C(=O)N(CC)CC)c1C` the value was 2.6%; for `COc1ccc(Oc2nnc(-c3ccc(C)cc3)c3ccccc23)cc1`, 14.9%.
For `O=C(NCCCNc1ccnc2cc(Cl)ccc12)c1ccccc1F` the value was 28.3%; for `COc1ccc(N(CC(=O)N/N=C/c2ccc3c(c2)OCO3)S(=O)(=O)c2ccc(NC(C)=O)cc2)cc1`, -7.5%.
Regarding `Cc1cc(C(F)(F)F)nc(CCNCc2c(C(=O)N3CCCC3)nc3ccccn23)n1`, the inhibition was 12.8%.
As to `CCOc1ccc(-c2[nH]ncc2-c2ccc(Cl)cc2)c(O)c1`, the inhibition was 17.2%.
With `O=C1c2ccccc2C(=O)c2c1oc(C(F)(F)F)c2C(=O)c1ccccc1`, the inhibition was 77.4% (active).
Consider `C#CCOc1ccc(/C=C2/C(=O)NN(c3ccc(F)cc3)C2=O)cc1OC`, for which the inhibition was 9.7%.
In the case of `COC(C[C@H]1O[C@H]1[C@H](O)[C@H](C)OCc1ccccc1)OC`, the inhibition is 9.8%.
Take `O=S(=O)(c1ccccc1)N1CCC(O)(CSc2ccccc2)CC1`: the inhibition is 28.2%.
Consider `COc1cccc(C2CNC3(CCCC(C)C3)c3[nH]c4ccccc4c32)c1OC` (configuration not stated), for which the inhibition was -9%.
`c1cc[n+](CCC[n+]2ccccc2)cc1`: the inhibition was 11.7%.
For `O=C(COc1ccc(Cl)cc1Cl)Nc1ccccc1NS(=O)(=O)c1cccs1` the value was 25.1%; for `O=C(CCl)Nc1ccccc1Sc1ccccc1`, -24.6%.
As for `CCc1c(C)sc(NC(=O)c2cc(C)on2)c1C#N`, the inhibition was -59.7%.
Consider `Cc1[nH]c2ccccc2c1-c1nc2ccccc2[nH]c1=O`, for which the inhibition was 4.1%.
On to `O=C(NCC(=O)N1CCN(c2ccccc2)CC1)c1ccccc1`, for which the inhibition was -11.2%.
For `Cc1cc(C)nc(SCC(=O)Nc2ccnc3ccccc23)n1` the value was 50.5% (active).
Consider `CNC(=O)CSc1nc2[nH]ncc2c(=O)[nH]1`, for which the inhibition was 10.9%.
On to `CCOC(=O)C1=C(c2ccccc2)O/C(=C(\C(=O)OC)C(F)(F)F)S1`, for which the inhibition is -23%.
For `COc1ccccc1/C=C/C(=O)/C=C/c1ccccc1O` the value was 50.2% (active).
For the compound `O=C(COC(=O)/C(=C/c1cccs1)c1cccs1)NC(c1ccccc1)c1ccccc1`, the inhibition was -12.9%.
In the case of `C=CCc1cccc2cc(C(=O)O)c(=O)oc12` it was -2.5%.
Consider `Cc1nn(-c2nc3ccccc3[nH]2)c(=O)c2ccccc12`, for which the inhibition was 87.2% (active).
For `CC(=O)CCSc1ncnc2sc(-c3ccccc3)cc12` the value was -124%.
In the case of `CCOC(=O)c1cccc(NC(=O)c2cc3ccccc3o2)c1` it was -97.4%; in that of `C=CCOC(=O)C1=C(C)NC(C)=C(C(=O)OCC=C)C1/C=C/c1ccccc1`, -0.8%.
For the compound `CCOC(=O)N1CCN(C(=O)CSc2nc3c(cnn3-c3ccccc3)c(=O)[nH]2)CC1`, the inhibition is 2.1%.
For the compound `Cc1ccc2[nH]cc(/C=C/c3cc[n+](C)cc3)c2c1`, the inhibition is 48%.
With `CCOC(=O)c1ccc2c(c1)nc(SCC(=O)c1ccco1)n2CC`, the inhibition is 8.2%.
On to `CCOC(=O)Cc1ccc(NC(=O)c2ccc([N+](=O)[O-])cc2)cc1`, for which the inhibition was -1.9%.
Take `CN=c1scc(-c2ccccc2Br)n1/N=C/c1ccc[nH]1`: the inhibition was 42.5%.
Regarding `Cc1sc2ncnc(NCC(O)c3ccc([N+](=O)[O-])cc3)c2c1C` (configuration not stated), the inhibition is 51.7% (active).
For `CCOC(=O)c1c(C)[nH]c(C)c1C(=O)CSc1nc2ccccc2c(=O)n1-c1ccc(F)cc1` the value was -3.4%; for `Cc1ccc(OC(=O)COc2ccccc2C)c(-n2nc3ccccc3n2)c1`, 3%.
For the compound `CC(=O)c1sc(NC(=O)C2(F)C(F)(F)C(F)(F)C(F)(F)C(F)(F)C2(F)F)nc1C`, the inhibition was 55.2% (active).
Turning to `C[C@H]1O[C@@H](O[C@H]2[C@@H](O)C[C@H](O[C@H]3[C@@H](O)C[C@H](O[C@H]4CC[C@@]5(C)[C@H](CC[C@@H]6[C@@H]5C[C@@H](O)[C@]5(C)[C@@H](C7=CC(=O)OC7)CC[C@]65O)C4)O[C@@H]3C)O[C@@H]2C)C[C@H](O)[C@@H]1O`, the inhibition is 77.7% (active).
In the case of `Cc1ccc(NC(=O)C(CC(C)C)NC(N)=O)cc1Cl` (configuration not stated) it was -3.3%.
As to `COCCCN=C1NN=C(c2cc(C)n(Cc3ccccc3Cl)c2C)CS1`, the inhibition is -30.7%.
For `CCC(=O)C1CCCN(C(=O)c2ccc3nc(-c4cccc(OC)c4)oc3c2)C1` (configuration not stated) the value was -51.5%; for `COc1ccc(-c2csc(N3CCN(c4cc(C)nc5ccccc45)CC3)n2)cc1OC`, 70% (active).
`Cc1cccc(-n2ncc3c2CCCC3NC(=O)C2CCOCC2)c1C` (configuration not stated): the inhibition is 41.8%.
As to `Cc1cc(/C=C2/C(=O)NN(c3ccccc3)C2=O)c(C)n1-c1cccc(O)c1`, the inhibition is -42.2%.
Turning to `CCc1oc2ccccc2c1C(=O)c1cc(Br)c(O)c(Br)c1`, the inhibition was 51.8% (active).
For `CCOC(=O)c1c(C)[nH]c(C)c1C(=O)CSc1nc2ccccc2c(=O)n1-c1ccc(C)cc1` the value was -12.1%.
For `Cc1oc2ccc(OCc3cccc(Cl)c3)cc2c1C(=O)O` the value was 9.4%.
For `Nc1c(-c2n[nH]c(=S)n2-c2ccc(Cl)cc2Cl)cnn1-c1ccccc1` the value was -0.1%; for `Oc1ccc(N=Nc2ccc3c(c2)OCO3)c2ccccc12`, 81.2% (active); for `CCc1ccc(NC(=O)CC2C(=O)N(c3ccc(C)cc3)C(=O)N2C2CC2)cc1` (configuration not stated), -17.1%.
Take `Oc1ccc(N=Nc2c(O)ccc3ccccc23)cc1`: the inhibition was 17%.
In the case of `CC(=O)c1c(C)[nH]c(C(=O)Nc2nc(-c3ccc(Cl)cc3)cs2)c1C` it was 31.2%.
For `Cc1ncc(CO)c(/C=N/NC(=O)c2ccc(Br)cc2)c1O`, the inhibition was 51.6% (active).
For `Cc1ccc(-n2c(C)cc(/C=N/NC(=O)c3ccncc3)c2C)c(C)c1`, the inhibition was 7%.
As for `Cc1ccccc1-n1c(C)cc(/C=N/Nc2ccc([N+](=O)[O-])cn2)c1C`, the inhibition is -29.9%.
As for `COc1ccc(N(Cc2cc3cc(OC)ccc3[nH]c2=O)C(=O)c2cccnc2)cc1`, the inhibition is 29.5%.
Consider `O=C(CCCCCn1c(=S)[nH]c2ccc(N3CCOCC3)cc2c1=O)NCc1ccccc1`, for which the inhibition was 29.5%.
As to `COc1ccc(S(=O)(=O)Nc2nc3ccccc3nc2Nc2ccc3c(c2)OCO3)cc1`, the inhibition is 25.7%.
In the case of `Fc1ccc(NC(=S)Nc2cc(Cl)ccc2Cl)cc1`, the inhibition was -16.8%.
With `Cc1ncc(CO)c(/C=N/Nc2ccc(C(F)(F)F)cn2)c1O`, the inhibition was 59.1% (active).
Turning to `CC(=O)NS(=O)(=O)c1ccc(NS(=O)(=O)c2ccc3ccccc3c2)cc1`, the inhibition was 0.7%.
In the case of `CCN(CC)S(=O)(=O)c1ccc(/C(O)=C2/C(=O)C(=O)N(CCOC)C2c2ccccc2)cc1` (configuration not stated), the inhibition was 8.8%.
Consider `Cc1ccccc1NC(=O)N1CCCC(c2nc(-c3ccc(F)cc3)no2)C1` (configuration not stated), for which the inhibition is 7.4%.
For `Cc1ccc(S(=O)(=O)NCC(=O)OCC(=O)c2ccc(Br)s2)cc1`, the inhibition is -2.2%.
On to `CN(Cc1ccccc1)C(=O)[C@H]1CCC(=O)N1Cc1ccco1`, for which the inhibition is -2.2%.
In the case of `COc1cccc(-c2nc3c(c(SCC(=O)N4CCOCC4)n2)Cc2c(CO)cnc(C)c2O3)c1` it was 52.5% (active).
In the case of `O=C(NCCNc1ccnc2cc(Cl)ccc12)c1ccccc1F` it was 54.8% (active); in that of `COc1ccc(NC(=O)CCn2c(=O)c3cccn3c3ccccc32)c(OC)c1`, 38.3%.
On to `Cc1cc(C2=NNC(=NC3CC3)SC2)c(C)n1-c1c(C)n(C)n(-c2ccccc2)c1=O`, for which the inhibition was -1.3%.
Turning to `O=C(Nc1ccncc1)Nc1cccc(C(F)(F)F)c1`, the inhibition is 18%.
Regarding `O=c1c(Cl)c(N2CCCCC2)cnn1-c1nc2ccccc2[nH]1`, the inhibition is -7.2%.

These data come from PubChem BioAssay AID1566 (Sanford-Burnham Center for Chemical Genomics, 2009).
